Where “and” joins values, the source holds several entries; their conditions need not be identical. Equal values may be shown once. Inconclusive results are not listed. Where a call stands in place of a potency, no number is given. Where a structure was tested more than once in an assay, its records may differ in their call. Calls of active or inactive are those of the source. Unless noted, calls come from the whole dose curve; as a rule, active = well fitted curve in the direction sought with a large enough effect in the repeat runs; inconclusive = weak or mixed curves; inactive = no such curve, though single readings can be large; an effect the other way counts as inactive or inconclusive.
Legend:
[1] = Human pregnane X receptor (PXR) small molecule agonists, qHTS cell viability counter screen (AID 1346977); note: nearly all actives have a fitted effect of over 50% in size; note: potency is the fitted concentration of half-maximal effect
In short: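 PXR-Luc HepG2 cells in medium with 5% charcoal-stripped FBS were pre-incubated 5hr, then exposed to compounds for 24hr at 37C. Viability was read in the same wells by CellTiter-Fluor fluorescence, reagent added after 23hr with a 1hr incubation.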

[2] = Caspase-3/7 induction in HepG2 cells by small molecules, qHTS assay (AID 1346978); note: nearly all actives have a fitted effect of over 15% in size
In short: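 Caspase-3/7 induction was measured by Caspase-Glo 3/7 luminescence (30 min, room temperature) after a 17 hr compound exposure of wild-type HepG2 cells seeded at 2,000 per well and pre-incubated 5 hr.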

[3] = Caspase-3/7 induction in CHO-K1 cells by small molecules, qHTS cell viability counter screen (AID 1346979); note: nearly all actives have a fitted effect of over 35% in size; note: potency is the fitted concentration of half-maximal effect
In short: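 Wild-type CHO-K1 cells were seeded at 1,500 per well, rested 5hr at 37 C, then exposed to compounds in DMSO. After 16hr, CellTiter-Fluor reagent was added and fluorescence read 1hr later as the viability measure.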

[4] = Caspase-3/7 induction in CHO-K1 cells by small molecules, qHTS assay (AID 1346980); note: nearly all actives have a fitted effect of over 15% in size
In short: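 Luminescent Caspase-Glo 3/7 read (30min, room temperature) quantified apoptosis induction. Cells were wild-type CHO-K1, treated with compound for 17hr at 37 C and 5% CO2.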

[5] = Caspase-3/7 induction in HepG2 cells by small molecules, qHTS cell viability counter screen (AID 1346981); note: nearly all actives have a fitted effect of over 30% in size; note: potency is the fitted concentration of half-maximal effect
In short: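 The parent HepG2 line is plated at 2,000 cells per well and rested 5 hr before compound pinning from DMSO stocks. Following a 16-hr treatment at 37 C, a fluorogenic live-cell substrate (CellTiter-Fluor) reports viability after 1 hr.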

[6] = molecular target: Nuclear receptor subfamily 1 group I member 2 (Homo sapiens) (UniProt O75469); assay: Human pregnane X receptor (PXR) small molecule agonists, qHTS assay (AID 1346982); note: nearly all actives have a fitted effect of over 35% in size; note: potency is the fitted concentration of half-maximal effect
In short: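 After plating in 5% charcoal-stripped FBS and a 5 hr rest, PXR-Luc HepG2 cells received compounds in DMSO. Following 24 hr at 37 C, ONE-Glo was added and light output read.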

[7] = molecular target: Nuclear receptor subfamily 1 group I member 2 (Rattus norvegicus) (UniProt Q9R1A7); assay: Rat pregnane X receptor (rPXR) activation by small molecules, qHTS assay (AID 1346983); conditions: rPXR luciferase reporter cells, One-Glo luminescence, 24 h; stronger effect = higher value; note: nearly all actives have a fitted effect of over 20% in size
In short: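 Luminescent readout (One-Glo luciferase, 30 min room temperature) followed 24 hr compound treatment at 37 C of rPXR cells plated 2,000 per well and preincubated 5hr; qHTS format with compounds delivered in DMSO.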

[8] = molecular target: Nuclear receptor subfamily 1 group I member 2 (Homo sapiens) (UniProt O75469); assay: Human pregnane X receptor (PXR) activation by small molecules, qHTS assay (AID 1346985); note: nearly all actives have a fitted effect of over 40% in size
In short: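 DPX-2 cells (HepG2 co-transfected with a PXR response element and a CYP3A4-promoter luciferase construct) were seeded at 2,000 per well, rested 5 hr at 37C, then exposed to DMSO-dissolved compounds for 24 hr. Activation was read as luciferase luminescence.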

[9] = molecular target: Acetylcholinesterase (Homo sapiens) (UniProt P22303); assay: Acetylcholinesterase (AChE) small molecule antagonists: colormetric cell-based qHTS assay (AID 1347395; calls by dose curve; note: nearly all actives have a fitted effect of over 30% in size; note: potency is the fitted concentration of half-maximal effect)
In short: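 SH-SY5Y cells, plated overnight at 37 C, were exposed to compounds for 30 min at 37 C and 5% CO2. Acetylthiocholine plus DTNB was then added, and thiocholine from endogenous AChE was quantified colorimetrically after 90 min at 37 C.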

[10] = molecular target: Acetylcholinesterase (Homo sapiens) (UniProt P22303); assay: Acetylcholinesterase (AChE) small molecule antagonists: enzyme-based qHTS assay (AID 1347397; calls by dose curve; note: nearly all actives have a fitted effect of over 55% in size; note: potency is the fitted concentration of half-maximal effect); conditions: Potency: AChE enzyme activity inhibition
In short: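 First, recombinant human AChE (50 mU/mL as dispensed) received test compound or DMSO. Second, plates stood 30 min at room temperature. Third, DTNB and acetylthiocholine were added, followed by 10 min at room temperature and colorimetric detection.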

[11] = molecular target: Acetylcholinesterase (Homo sapiens) (UniProt P22303); assay: Acetylcholinesterase (AChE) small molecule antagonists: fluorescence cell-based qHTS assay (AID 1347398; calls by dose curve; note: nearly all actives have a fitted effect of over 50% in size; note: potency is the fitted concentration of half-maximal effect); conditions: Potency: AChE activity
In short: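 Homogeneous quantitative HTS format. SH-SY5Y cells seeded at 2,000 per well settle overnight at 37 C. Compound pretreatment runs 30 min (37 C, 5% CO2); substrate/probe mix then reacts 40 min at RT before reading 490/520 nm.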

[12] = molecular target: Acetylcholinesterase (Homo sapiens) (UniProt P22303); assay: Acetylcholinesterase (AChE) small molecule antagonists: enzyme-based qHTS assay with human liver microsomes (AID 1347399; calls by dose curve; note: nearly all actives have a fitted effect of over 60% in size; note: potency is the fitted concentration of half-maximal effect); conditions: Potency: qHTS inhibition
In short: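 Recombinant human AChE (50 mU/mL in the enzyme mix) and human liver microsomes (0.25 mg/mL final) were preincubated with compound and NADPH (0.25 mg/mL final) for 30 min at 37 C. Acetylthiocholine/DTNB was then added; thiocholine was read colorimetrically after 10 min at room temperature.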

[13] = molecular target: Cytochrome P450 2D6 (Homo sapiens) (UniProt P10635); assay: Cytochrome P450 Family 2 Subfamily D Member 6 (CYP2D6) small molecule antagonists: luciferase reporter qHTS assay (AID 1671196); note: nearly all actives have a fitted effect of over 50% in size; note: potency is the fitted concentration of half-maximal effect
In short: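 Quantitative HTS of Tox21 chemicals against CYP2D6 using a luminescent proluciferin substrate. After NADPH addition, 1 h room-temperature reaction; luminescence recorded 20 min post detection reagent.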

[14] = molecular target: Cytochrome P450 2C19 (Homo sapiens) (UniProt P33261); assay: Cytochrome P450 Family 2 Subfamily C Member 19 (CYP2C19) small molecule antagonists: luciferase reporter qHTS assay (AID 1671197); note: nearly all actives have a fitted effect of over 65% in size; note: potency is the fitted concentration of half-maximal effect
In short: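 P450-Glo CYP2C19 system: enzyme-substrate mix with compound 10 min at room temperature, then NADPH regeneration solution, 1 h at 37C. Proluciferin-to-luciferin conversion detected by luminescence after 20 min with detection reagent; ketoconazole as positive control.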

[15] = molecular target: Cytochrome P450 2C9 (Homo sapiens) (UniProt P11712); assay: Cytochrome P450 Family 2 Subfamily C Member 9 (CYP2C9) small molecule antagonists: luciferase reporter qHTS assay (AID 1671198); note: nearly all actives have a fitted effect of over 50% in size; note: potency is the fitted concentration of half-maximal effect
In short: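 Enzyme-substrate mix preincubated with compound 10 min at room temperature; reaction started with NADPH regeneration solution, 1 h 37C. Luminescent luciferin product read after 20 min detection reagent.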

[16] = molecular target: Cytochrome P450 1A2 (Homo sapiens) (UniProt P05177); assay: Cytochrome P450 Family 1 Subfamily A Member 2 (CYP1A2) small molecule antagonists: luciferase reporter qHTS assay (AID 1671199); note: nearly all actives have a fitted effect of over 50% in size; note: potency is the fitted concentration of half-maximal effect
In short: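 Quantitative high-throughput format using the P450-Glo CYP1A2 system. Reaction initiated by NADPH regeneration solution, 1 h at room temperature, then stopped with detection reagent; luminescence measured 20 min later.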

[17] = molecular target: Voltage-gated inwardly rectifying potassium channel KCNH2 (Homo sapiens) (UniProt Q12809); assay: Human Ether-a-go-go-Related Gene (hERG) channel small molecule antagonists: fluorescence cell-based qHTS assay (AID 1671200); note: nearly all actives have a fitted effect of over 50% in size; note: potency is the fitted concentration of half-maximal effect
In short: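 U2OS cells expressing the channel were plated at 1000 cells/well, incubated overnight at 37 C, then loaded with FluxOR II thallium-sensitive dye for 1 h at room temperature in the dark, with a further 10 min at room temperature before stimulation.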

[18] = molecular target: Cytochrome P450 3A4 (Homo sapiens) (UniProt P08684); assay: Cytochrome P450 Family 3 Subfamily A Member 4 (CYP3A4) small molecule antagonists: luciferase reporter qHTS assay (AID 1671201); note: nearly all actives have a fitted effect of over 50% in size; note: potency is the fitted concentration of half-maximal effect
In short: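 P450-Glo CYP3A4 system with proluciferin substrate; compounds preincubated 10 min RT with enzyme-substrate mix, then NADPH regeneration added for 1 h RT. Detection reagent 20 min, luminescence read as relative luminescence units.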

[19] = molecular target: Nuclear receptor subfamily 1 group I member 2 (Homo sapiens) (UniProt O75469); assay: CYP3A4 induction through human pregnane X receptor (PXR) by small molecules, qHTS assay (AID 1346984); note: nearly all actives have a fitted effect of over 40% in size
In short: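 Human PXR activation is tracked via CYP3A4 promoter-luciferase in DPX-2 (HepG2) cells. Compounds treat cells for 24hr at 37C, and luminescence is read after One-Glo.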

Sequence of Cytochrome P450 2C9 (Homo sapiens) (P11712 whole entry, looked up): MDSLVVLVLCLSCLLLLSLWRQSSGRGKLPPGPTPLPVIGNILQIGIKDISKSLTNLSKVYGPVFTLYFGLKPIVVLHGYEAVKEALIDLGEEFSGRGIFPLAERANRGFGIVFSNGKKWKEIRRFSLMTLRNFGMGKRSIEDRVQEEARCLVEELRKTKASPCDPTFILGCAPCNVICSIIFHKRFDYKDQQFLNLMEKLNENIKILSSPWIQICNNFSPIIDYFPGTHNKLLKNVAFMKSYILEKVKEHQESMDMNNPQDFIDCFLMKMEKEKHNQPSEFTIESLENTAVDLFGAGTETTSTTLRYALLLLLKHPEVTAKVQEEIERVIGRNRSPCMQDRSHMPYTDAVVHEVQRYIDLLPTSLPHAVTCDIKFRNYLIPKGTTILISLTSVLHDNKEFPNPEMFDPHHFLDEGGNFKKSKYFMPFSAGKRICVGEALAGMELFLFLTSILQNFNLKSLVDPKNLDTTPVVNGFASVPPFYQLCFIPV
Sequence of Voltage-gated inwardly rectifying potassium channel KCNH2 (Homo sapiens) (Q12809 whole entry, looked up): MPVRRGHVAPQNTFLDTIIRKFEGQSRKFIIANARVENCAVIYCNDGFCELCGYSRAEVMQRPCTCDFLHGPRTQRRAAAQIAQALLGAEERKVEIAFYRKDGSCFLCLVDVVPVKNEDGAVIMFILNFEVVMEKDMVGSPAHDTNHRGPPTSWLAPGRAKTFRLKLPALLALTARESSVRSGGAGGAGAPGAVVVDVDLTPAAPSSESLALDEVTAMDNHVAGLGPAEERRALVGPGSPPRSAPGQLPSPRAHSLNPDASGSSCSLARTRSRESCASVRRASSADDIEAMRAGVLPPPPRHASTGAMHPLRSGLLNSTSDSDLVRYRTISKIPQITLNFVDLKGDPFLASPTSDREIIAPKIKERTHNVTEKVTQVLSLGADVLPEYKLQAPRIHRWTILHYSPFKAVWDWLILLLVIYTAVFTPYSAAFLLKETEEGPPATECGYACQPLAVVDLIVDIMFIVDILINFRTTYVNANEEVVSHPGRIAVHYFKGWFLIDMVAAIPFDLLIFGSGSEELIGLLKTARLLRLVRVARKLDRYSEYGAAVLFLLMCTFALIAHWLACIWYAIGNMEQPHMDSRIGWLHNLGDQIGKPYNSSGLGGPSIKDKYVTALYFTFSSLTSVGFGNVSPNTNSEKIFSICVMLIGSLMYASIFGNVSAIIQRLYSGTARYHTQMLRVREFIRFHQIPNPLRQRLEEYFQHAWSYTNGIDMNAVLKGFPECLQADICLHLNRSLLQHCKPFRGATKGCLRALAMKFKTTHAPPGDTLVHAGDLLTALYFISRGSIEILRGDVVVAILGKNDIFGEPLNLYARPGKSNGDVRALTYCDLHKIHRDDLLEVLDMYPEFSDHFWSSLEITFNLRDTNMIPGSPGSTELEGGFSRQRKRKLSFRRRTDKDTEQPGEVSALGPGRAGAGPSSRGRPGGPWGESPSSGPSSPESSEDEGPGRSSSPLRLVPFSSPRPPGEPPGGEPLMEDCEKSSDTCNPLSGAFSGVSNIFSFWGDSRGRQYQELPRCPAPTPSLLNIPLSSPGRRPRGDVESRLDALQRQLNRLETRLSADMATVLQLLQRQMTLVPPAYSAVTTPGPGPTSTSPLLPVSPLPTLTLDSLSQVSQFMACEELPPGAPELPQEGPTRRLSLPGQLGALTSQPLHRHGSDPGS
Sequence of Nuclear receptor subfamily 1 group I member 2 (Homo sapiens) (O75469 whole entry, looked up): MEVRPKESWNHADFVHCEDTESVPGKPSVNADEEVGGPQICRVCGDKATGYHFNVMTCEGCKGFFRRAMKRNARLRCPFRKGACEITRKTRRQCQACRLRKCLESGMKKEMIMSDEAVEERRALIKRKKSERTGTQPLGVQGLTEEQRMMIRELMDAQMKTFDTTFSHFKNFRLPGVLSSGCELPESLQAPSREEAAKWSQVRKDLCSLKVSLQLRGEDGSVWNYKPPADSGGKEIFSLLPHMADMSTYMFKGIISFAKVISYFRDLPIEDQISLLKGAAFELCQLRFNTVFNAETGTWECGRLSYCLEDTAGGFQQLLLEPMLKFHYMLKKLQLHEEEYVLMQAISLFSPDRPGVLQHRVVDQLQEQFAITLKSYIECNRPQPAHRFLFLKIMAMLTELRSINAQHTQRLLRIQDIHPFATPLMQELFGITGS
Sequence of Cytochrome P450 3A4 (Homo sapiens) (P08684 whole entry, looked up): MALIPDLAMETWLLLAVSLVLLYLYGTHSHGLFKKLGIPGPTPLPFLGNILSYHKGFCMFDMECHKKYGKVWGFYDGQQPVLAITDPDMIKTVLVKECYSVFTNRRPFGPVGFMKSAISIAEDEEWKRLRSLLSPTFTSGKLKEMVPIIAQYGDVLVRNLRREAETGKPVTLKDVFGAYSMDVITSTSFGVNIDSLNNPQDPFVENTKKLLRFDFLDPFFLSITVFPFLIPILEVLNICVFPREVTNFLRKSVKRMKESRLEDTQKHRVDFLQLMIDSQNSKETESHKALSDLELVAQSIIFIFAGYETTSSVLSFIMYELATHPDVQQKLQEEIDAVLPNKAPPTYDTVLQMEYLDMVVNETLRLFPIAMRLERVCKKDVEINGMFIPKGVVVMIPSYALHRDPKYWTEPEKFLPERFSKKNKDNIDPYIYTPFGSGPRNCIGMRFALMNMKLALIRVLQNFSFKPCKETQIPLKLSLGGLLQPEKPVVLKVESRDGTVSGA
Sequence of Cytochrome P450 1A2 (Homo sapiens) (P05177 whole entry, looked up): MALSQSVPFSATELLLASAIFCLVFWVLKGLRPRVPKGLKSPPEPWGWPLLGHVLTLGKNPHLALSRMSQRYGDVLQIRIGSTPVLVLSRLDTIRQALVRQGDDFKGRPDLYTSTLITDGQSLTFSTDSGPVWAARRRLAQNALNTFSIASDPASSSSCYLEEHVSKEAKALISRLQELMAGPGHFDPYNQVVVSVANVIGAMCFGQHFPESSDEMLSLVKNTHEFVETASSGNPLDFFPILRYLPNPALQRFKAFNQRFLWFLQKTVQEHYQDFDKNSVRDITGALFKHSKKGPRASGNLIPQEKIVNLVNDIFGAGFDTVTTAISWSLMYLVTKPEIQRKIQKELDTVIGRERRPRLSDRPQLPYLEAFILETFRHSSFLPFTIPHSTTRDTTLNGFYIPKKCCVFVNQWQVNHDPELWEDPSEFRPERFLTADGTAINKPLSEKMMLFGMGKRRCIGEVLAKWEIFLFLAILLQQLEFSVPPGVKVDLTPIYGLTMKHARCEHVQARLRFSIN
Sequence of Cytochrome P450 2C19 (Homo sapiens) (P33261 whole entry, looked up): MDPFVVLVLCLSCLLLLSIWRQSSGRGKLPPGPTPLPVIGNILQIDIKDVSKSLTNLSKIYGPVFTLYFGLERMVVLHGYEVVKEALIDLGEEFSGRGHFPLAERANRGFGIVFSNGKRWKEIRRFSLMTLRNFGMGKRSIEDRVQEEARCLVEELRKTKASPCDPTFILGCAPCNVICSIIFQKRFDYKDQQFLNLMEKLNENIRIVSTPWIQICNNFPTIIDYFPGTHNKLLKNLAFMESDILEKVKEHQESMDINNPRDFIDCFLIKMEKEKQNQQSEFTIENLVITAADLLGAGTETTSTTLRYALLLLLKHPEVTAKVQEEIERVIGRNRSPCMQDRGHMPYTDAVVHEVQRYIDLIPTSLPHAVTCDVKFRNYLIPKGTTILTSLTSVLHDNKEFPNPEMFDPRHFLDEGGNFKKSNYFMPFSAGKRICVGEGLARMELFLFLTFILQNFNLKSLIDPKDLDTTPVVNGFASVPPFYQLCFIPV
Sequence of Nuclear receptor subfamily 1 group I member 2 (Rattus norvegicus) (Q9R1A7 whole entry, looked up): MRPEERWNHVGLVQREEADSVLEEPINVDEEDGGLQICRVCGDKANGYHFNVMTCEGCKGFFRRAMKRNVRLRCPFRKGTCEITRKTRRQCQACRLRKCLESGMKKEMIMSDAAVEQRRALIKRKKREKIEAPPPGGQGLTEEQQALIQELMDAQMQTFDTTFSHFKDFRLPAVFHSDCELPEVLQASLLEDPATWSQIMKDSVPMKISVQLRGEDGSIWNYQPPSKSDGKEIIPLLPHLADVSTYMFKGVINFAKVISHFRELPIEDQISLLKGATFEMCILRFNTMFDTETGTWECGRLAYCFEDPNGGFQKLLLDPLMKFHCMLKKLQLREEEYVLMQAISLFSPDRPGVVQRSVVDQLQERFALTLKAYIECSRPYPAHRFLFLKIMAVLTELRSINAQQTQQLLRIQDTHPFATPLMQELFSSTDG
Sequence of Acetylcholinesterase (Homo sapiens) (P22303 whole entry, looked up): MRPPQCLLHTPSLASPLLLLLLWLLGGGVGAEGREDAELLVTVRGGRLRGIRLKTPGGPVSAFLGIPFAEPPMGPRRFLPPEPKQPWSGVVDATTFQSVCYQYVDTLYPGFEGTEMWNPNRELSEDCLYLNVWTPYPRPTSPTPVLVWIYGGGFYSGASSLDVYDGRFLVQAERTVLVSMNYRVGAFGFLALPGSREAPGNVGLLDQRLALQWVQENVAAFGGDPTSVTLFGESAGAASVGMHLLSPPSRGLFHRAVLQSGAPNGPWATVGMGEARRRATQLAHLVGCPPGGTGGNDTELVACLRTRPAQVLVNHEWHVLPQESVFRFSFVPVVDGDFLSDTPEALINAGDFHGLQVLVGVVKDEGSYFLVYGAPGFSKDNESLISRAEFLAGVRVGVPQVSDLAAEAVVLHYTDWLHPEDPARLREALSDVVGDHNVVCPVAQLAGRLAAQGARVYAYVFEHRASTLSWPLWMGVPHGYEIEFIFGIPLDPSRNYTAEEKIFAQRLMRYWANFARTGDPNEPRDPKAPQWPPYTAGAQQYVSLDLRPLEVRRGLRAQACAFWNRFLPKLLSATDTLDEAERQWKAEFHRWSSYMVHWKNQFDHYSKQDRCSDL

Row | SMILES | Potency [1] | Potency [2] | Potency [3] | Potency [4] | Potency [5] | Potency [6] | max activation [7] | outcome [8] | Potency [9] | Potency [10] | Potency [11] | Potency [12] | Potency [13] | Potency [14] | Potency [15] | Potency [16] | Potency [17] | Potency [18] | Potency [19]
1 | O=C1Nc2ccc(Cl)cc2C(c2ccccc2)=NC1O (stereo not given) | inactive | inactive | inactive | inactive | inactive | 38.9 µM (active) and 46.1 µM (active) | 0.163% (inactive) | inactive | inactive | inactive | – | – | – | – | – | – | – | – | –
2 | O=[N+]([O-])c1ccc(Nc2ccccc2)cc1 | 39.8 µM (active) and 48.6 µM (active) | inactive | 48.9 µM (active) and 48.6 µM (active) | inactive | 48.9 µM (active) and 24.3 µM (active) | 30.9 µM (active) and 48.6 µM (active) | – | – | inactive | inactive | inactive | inactive | 32 µM (active) and 35.6 µM (active) | 8.03 µM (active) and 20 µM (active) | 32 µM (active) and 35.6 µM (active) | 12.7 µM (active) and 22.4 µM (active) | inactive | inactive | –
3 | Nc1ccc([N+](=O)[O-])cc1N | 22.4 µM (active) and 61.1 µM (active) | inactive | 6.11 µM (active) and 30.6 µM (active) | inactive | 54.4 µM (active) and 54.5 µM (active) | 8.63 µM (active) | – | – | inactive | inactive | inactive | inactive | inactive and 71 µM (active) | 25.2 µM (active) | 39.9 µM (active) and 63.3 µM (active) | 35.6 µM (active) and 31.7 µM (active) | inactive | 35.6 µM (active) and inactive | –
4 | ClC(Cl)=C(Cl)C(Cl)=C(Cl)Cl | inactive | inactive | inactive | inactive | inactive | inactive | – | – | inactive | inactive | inactive | inactive | inactive | inactive | inactive | inactive | inactive | inactive | –
5 | O=[N+]([O-])/N=C1\NCCN1Cc1ccc(Cl)nc1 | inactive | inactive | inactive | inactive | inactive | inactive | -0.749% (inactive) | inactive | inactive | inactive | inactive | inactive | inactive | inactive | inactive | inactive | inactive | inactive | inactive
6 | NN=C(N)N | inactive | inactive | inactive | inactive | inactive | inactive | -0.866% (inactive) | inactive | – | – | – | – | inactive | 44.8 µM (active) and inactive | inactive | 31.7 µM (active) and 27.5 µM (active) | inactive | inactive | inactive
7 | CC(C)Nc1nc(Cl)nc(NC(C)C)n1 | inactive | inactive | inactive | inactive | inactive | 54.4 µM (active) and 24.3 µM (active) | – | – | inactive and 31.7 µM (active) | inactive and 71 µM (active) | inactive and 31.7 µM (active) | inactive | inactive | inactive and 35.6 µM (active) | inactive | 10 µM (active) and 20 µM (active) | inactive | inactive | –
8 | C[C@]12CC[C@H]3[C@@H](CCC4=CC(=O)CC[C@@H]43)[C@@H]1CC[C@@H]2O | inactive | inactive | inactive | inactive | inactive | inactive | – | – | inactive | inactive | inactive | inactive | inactive | 39.6 µM (active) and 8.71 µM (active) | inactive | inactive | inactive | inactive | –
9 | O=C1C(Cl)=C(Cl)C(=O)c2ccccc21 | 39.8 µM (active) | inactive | 4.34 µM (active) and 9.69 µM (active) | inactive | 61.3 µM (active) | inactive | – | – | inactive | 35.7 µM (active) and 25.2 µM (active) | 11.3 µM (active) and 25.2 µM (active) | 79.9 µM (active) and 31.7 µM (active) | 17.9 µM (active) and 17.8 µM (active) | 7.99 µM (active) and 5.64 µM (active) | 5.04 µM (active) and 4.48 µM (active) | 17.9 µM (active) and 8.94 µM (active) | 21.9 µM (active) | 17.9 µM (active) and 17.8 µM (active) | –
